Test results published in PubChem BioAssay.
Results with a measured potency or affinity are listed apart. Unmarked numbers belong to inactive results. No rule for the calls is given here.

Target: Melanocortin receptor 4 (Homo sapiens) (UniProt P32245)
Assay: MC4R antagonists, dose response, counter-screen for LGR2 antagonist project, cell-based, plate reader, cherry pick (AID 743444)
Conditions: MC4R-expressing cells, antagonist mode; series mostly up to 35 µM; activity change, negative = inhibition: at the top concentration

Row | SMILES | activity change, negative = inhibition
1 | Cn1nnnc1Sc1ncnc2scc(-c3ccccc3C(F)(F)F)c12 | 50.1%
2 | CCC(=O)N(C)C[C@H]1Oc2cc(C#CCC(C)C)ccc2S(=O)(=O)N([C@H](C)CO)C[C@@H]1C | -9.97%
3 | O=C(Nc1ccc(N2CCOCC2)c(S(=O)(=O)Nc2ccccc2Cl)c1)c1ccc(F)cc1 | 55.3%
4 | COc1ccc2[nH]c3c(c2c1)CCN1C(=O)N([C@@H](C)C(=O)NCc2ccc(C)cc2)C(=O)[C@]31C | 34.4%
5 | Cc1ccc(S(=O)(=O)N(C)C[C@H]2Oc3cc(Br)ccc3S(=O)(=O)N([C@H](C)CO)C[C@H]2C)cc1 | 12.6%
6 | COCC(=O)N[C@@H]1CC[C@@H](CC(=O)NCc2ccccc2OC)O[C@@H]1CO | 2.47%
7 | C[C@H](CO)N1C[C@H](C)[C@H](CN(C)C(=O)Nc2ccccc2)OCCCC[C@H](C)Oc2ccc(NC(=O)CCC(F)(F)F)cc2C1=O | 2.77% [at 16 µM]
8 | COc1cc(NC2CCCCC2O)c2nc(-c3ccc(Cl)cc3)ccc2c1 (configuration not stated) | 70.1%
9 | C[C@H](CO)N1C[C@H](C)[C@H](CN(C)C(=O)Nc2ccccc2)OCCCC[C@H](C)Oc2ccc(NC(=O)Nc3ccccc3)cc2C1=O | 0.264%
10 | O=C(c1ccc(CSc2nc3ccncc3[nH]2)cc1)N1CCN(c2cccc(Cl)c2)CC1 | 42.7%
11 | C[C@H](CO)N1C[C@H](C)[C@H](CN(C)C(=O)CN2CCOCC2)Oc2ncc(C#CCN(C)C)cc2C1=O | -8.02%
12 | C[C@H](CO)N1C[C@H](C)[C@H](CN(C)C(=O)Nc2ccc3c(c2)OCO3)OCCCC[C@H](C)Oc2ccc(NC(=O)C3CCCCC3)cc2C1=O | -5.29%
